The list is not random: actives were taken first. Their share in the collection is about 0.84%.
COUP-TFII inh = inhibitors of human COUP-TFII (NR2F2); HEK293T NGFI-A luciferase reporter, luminescence; inhibition, % at 8.6 µM; actives 0.7% (n = 370,000);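 active = inhibition above a per-plate cutoff, mean inhibition of test wells between control levels plus 3 SD, cut at about 38% in these data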;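 note: cells cotransfected with COUP-TFII expression vector driving the NGFI-A reporter; 0% = median of COUP-TF2 test wells and 100% = reporter-only cells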
SRC3 inh = inhibitors of human steroid receptor coactivator 3 (SRC3); HEK293 GAL4-SRC3 luciferase reporter, luminescence; inhibition, % at 3.6 µM; actives 0.17% (n = 360,000); AID 588352;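 active = inhibition above a per-campaign cutoff, the mean of all compounds plus 3 SD, cut at about 60% in these data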;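 note: 0% = DMSO-treated cells and 100% = gossypol-treated cells at 36 µM; higher means less SRC3-driven luciferase light from the GAL4 reporter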
Target sequence (Q9Y6Q9 whole entry, looked up, the tested form may be a part): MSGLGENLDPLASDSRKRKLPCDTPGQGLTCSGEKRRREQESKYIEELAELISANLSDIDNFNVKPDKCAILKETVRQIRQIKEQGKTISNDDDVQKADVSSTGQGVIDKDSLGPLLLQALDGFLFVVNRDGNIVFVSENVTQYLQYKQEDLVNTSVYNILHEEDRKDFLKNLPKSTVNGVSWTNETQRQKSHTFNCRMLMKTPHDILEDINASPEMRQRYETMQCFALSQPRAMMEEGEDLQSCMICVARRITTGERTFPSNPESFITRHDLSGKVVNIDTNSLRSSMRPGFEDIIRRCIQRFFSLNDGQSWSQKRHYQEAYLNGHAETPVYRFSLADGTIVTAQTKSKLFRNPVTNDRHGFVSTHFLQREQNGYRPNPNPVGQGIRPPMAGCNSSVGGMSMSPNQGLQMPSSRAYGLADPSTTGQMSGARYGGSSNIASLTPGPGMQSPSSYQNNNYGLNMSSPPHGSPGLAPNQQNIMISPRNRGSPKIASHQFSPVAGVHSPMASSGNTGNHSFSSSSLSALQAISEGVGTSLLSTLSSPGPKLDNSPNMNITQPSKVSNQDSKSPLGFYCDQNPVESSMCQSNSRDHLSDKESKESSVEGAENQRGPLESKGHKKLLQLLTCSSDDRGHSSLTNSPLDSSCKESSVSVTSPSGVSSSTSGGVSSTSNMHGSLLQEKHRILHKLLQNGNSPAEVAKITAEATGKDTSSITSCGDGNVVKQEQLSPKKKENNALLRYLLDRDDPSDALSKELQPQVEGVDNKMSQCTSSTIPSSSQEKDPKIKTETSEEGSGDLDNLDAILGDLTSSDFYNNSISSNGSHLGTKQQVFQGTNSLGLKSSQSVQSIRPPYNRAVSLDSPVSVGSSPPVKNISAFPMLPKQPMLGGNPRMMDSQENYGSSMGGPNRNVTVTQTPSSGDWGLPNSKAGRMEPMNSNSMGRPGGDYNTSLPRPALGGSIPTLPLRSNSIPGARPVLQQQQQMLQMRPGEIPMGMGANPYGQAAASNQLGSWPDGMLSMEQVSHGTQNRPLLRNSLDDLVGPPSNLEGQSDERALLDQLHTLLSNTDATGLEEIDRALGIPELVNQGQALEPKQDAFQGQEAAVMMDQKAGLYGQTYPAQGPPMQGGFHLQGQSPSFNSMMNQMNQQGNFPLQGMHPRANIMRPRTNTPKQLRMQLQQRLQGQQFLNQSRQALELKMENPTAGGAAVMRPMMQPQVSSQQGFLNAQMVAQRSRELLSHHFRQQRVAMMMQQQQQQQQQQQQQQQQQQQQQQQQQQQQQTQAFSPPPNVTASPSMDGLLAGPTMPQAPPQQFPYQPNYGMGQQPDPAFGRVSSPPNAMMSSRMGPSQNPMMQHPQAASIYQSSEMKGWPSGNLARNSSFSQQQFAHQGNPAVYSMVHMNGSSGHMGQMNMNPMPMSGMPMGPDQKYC
NCOA1 inh = inhibitors of human steroid receptor coactivator 1 (SRC1) | Q15788 | HEK293 GAL4-SRC1 luciferase reporter, luminescence | inhibition, % at 3.6 µM | actives 0.12% (n = 360,000);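 active = inhibition above the campaign mean plus 3 SD, with each screening campaign given its own cutoff, cut at about 60% in these data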;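 note: 0% = DMSO treated cells and 100% = gossypol at 36 µM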
NR5A2 inv ag = inverse agonists of human LRH-1 (NR5A2) | O00482 | HEK293T StAR-luciferase reporter, LRH-1 transfected, 24 h | inhibition, % at 3.6 µM | actives 0.13% (n = 360,000) | AID 602396;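 active = inhibition above the mean inhibition of all tested compounds plus 3 SD, cut at about 73% in these data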;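 note: 0% = DMSO wells and 100% = reporter-only cells lacking LRH-1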
SRC2 inh = human SRC2 (NCOA2) inhibition | Q15596 | HEK293 GAL4-SRC2 luciferase reporter, luminescence | inhibition, % at 9 µM | actives 0.17% (n = 370,000);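 active = inhibition above the mean inhibition of all tested compounds plus 3 SD, set per campaign, cut at about 52% in these data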;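 note: 0% = DMSO treated cells and 100% = cells given Gossypol at 36 µM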
VP16 Luc counter = counter-screen for COUP-TFII antagonists: inhibitors of VP16; shares compounds with COUP-TFII inh; HEK293 Gal4-VP16 luciferase reporter, luminescence; inhibition, % at 8.5 µM; actives 25% (n = 2,500); AID 687007; in the data active = inhibition above about 13%
COUP-TFII conf = confirmation of human COUP-TFII (NR2F2) inhibitors; actives 45% (n = 2,500); inhibition, % at 8.5 µM; HEK293 NGFI-A luciferase reporter, luminescence; shares compounds with COUP-TFII inh;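 active = mean inhibition over three repeats above a set limit taken from the earlier primary screen, cut at about 38% in these data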;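 note: 100% = cells given the luciferase reporter alone without the COUP-TF2 vector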
Starred values were filed as active, the others as inactive; · = not tested or not shown.

SMILES	COUP-TFII inh	SRC3 inh	NCOA1 inh	NR5A2 inv ag	SRC2 inh	VP16 Luc counter	COUP-TFII conf
O=C1/C(=C/c2ccncc2)CCC/C1=C\c1ccncc1	84*	-22	-165	30	74*	66*	90*
Cc1ccc(S(=O)(=O)N(C)CCCC(=O)Nc2ccc(F)cc2)cc1	1	-6	-3	13	6	·	·
O=C(COC(=O)c1ccccc1O)NC(c1ccccc1)c1ccccc1	41*	-1	-1	11	-12	-1	-2
O=C(c1ccc(S(=O)(=O)c2cccc(Cl)c2)c([N+](=O)[O-])c1)N1CCN(c2ccccn2)CC1	45*	19	-1	2	28	21*	9
CC(C)(C)OC(=O)CNC(=O)c1nc[nH]c1C(=O)NCc1ccc(CNC(=O)OC(C)(C)C)cc1	13	-2	7	12	-11	·	·
CCN(C(=O)CC(C)C)c1nnc(Cn2nnc3ccccc32)s1	29	0	-4	0	-19	·	·
CN(Cc1cccc(Cl)c1Cl)C(=O)c1cccc(S(=O)(=O)N2CCN(Cc3ccccc3)CC2)c1	42*	1	-3	31	11	-3	26
CC(C)(C)CCNc1nc(-c2ccccn2)nnc1-c1ccccc1	52*	·	·	·	·	4	14
NC(=O)c1ccc(NC(=O)c2ccc(CN3CCOCC3)cc2)cc1	-3	-20	-11	-18	-10	·	·
O=C(CN1CCOCC1)Nc1nc(-c2ccc3c(c2)CCN3S(=O)(=O)c2ccccc2)cs1	42*	25	9	-3	16	0	15
Cc1ccc(Cn2ccc(NC(=O)c3cc(C4CC4)on3)n2)cc1	39*	-5	10	-3	18	-7	-9
OC[C@@H]1CN(Cc2ccc(F)cc2)C[C@H](n2cnc3c(Nc4ccccc4)ncnc32)O1	7	-8	-13	9	-6	·	·
O=C(N/N=C/c1ccc[nH]1)c1ccc(COc2cccc3cccnc23)cc1	73*	69*	36	79*	34	39*	89*
CN(Cc1ccccc1)C(=O)c1ccc(NC(=O)Cc2ccc(NC(=O)C3CCCN(C(=O)CCc4ccccc4)C3)cc2)cc1 (centres undefined)	75*	23	25	42	8	8	70*
O=C(C(=O)N1CCC(CNS(=O)(=O)c2ccc(C(F)(F)F)cc2)CC1)c1cccs1	-1	·	·	·	16	·	·
CCN(C(=O)c1ccc(C(C)(C)C)cc1)c1nnc(Cn2nnc3ccccc32)s1	76*	31	4	33	21	13*	72*
C[C@H]1[C@@H]2C[C@@]3(O[C@H](c4ccc(C(F)(F)F)cc4)N=C3C[C@@H]1c1ccccc1)N(Cc1ccncc1)C2=O	17	·	·	·	-9	·	·
COc1ccc(-c2nc(CS(=O)CC(=O)NCc3ccco3)c(C)o2)cc1 (centres undefined)	7	-28	-9	16	-25	·	·
CC(=O)Nc1nc(-c2ccc3c(c2)CCN3S(C)(=O)=O)cs1	-28	-61	-32	-49	-42	·	·
COCCn1c(C)cc(C2=NNC(=Nc3ccc(Cl)cc3Cl)SC2)c1C	-5	4	-8	12	11	·	·
COC(=O)[C@]1(C)CCC[C@@]2(C)C3CC[C@]4(OC(C)=O)C[C@@]3(CCC21)CC4=O (some centres undefined)	14	9	-12	8	18	·	·
CC(C)(C)c1ccc(-n2ncc3c2CCCC3NC(=O)CN2CCCC2=O)cc1 (centres undefined)	43*	29	9	2	31	5	23
Cn1nccc1C(=O)NC1CCCc2c1cnn2-c1ccc(C(C)(C)C)cc1 (centres undefined)	69*	34	11	45	26	-4	69*
O=C(Nc1nc2cc3c(cc2s1)OCCO3)c1cccs1	42*	-54	-48	-108	24	-120	-107
N#Cc1c(NC(=O)CSc2ncn[nH]2)sc2c1CCCCC2	88*	49	36	53	84*	81*	79*
SMILES	COUP-TFII inh	SRC3 inh	NCOA1 inh	NR5A2 inv ag	SRC2 inh	VP16 Luc counter	COUP-TFII conf
COc1ccc(CCN2CC(=O)N3CCc4ccc(N5CCOCC5)cc4C3CC2=O)cc1OC (centres undefined)	10	·	·	·	22	·	·
CCN=C1NC(c2ccccc2C(F)(F)F)C(C(=O)OC)=C(C)N1Cc1ccc(C(F)(F)F)cc1 (centres undefined)	1	·	·	·	4	·	·
COc1ccccc1CNc1nc(NCc2ccccc2OC)c2sccc2n1	53*	2	-4	2	16	4	26
Cc1cc(C2=NNC(=NC3CC3)SC2)c(C)n1-c1ccccc1	52*	86*	84*	77*	80*	71*	106*
O=C(Nc1nc(-c2ccc3c(c2)OCCO3)cs1)c1ccc(S(=O)(=O)N2CCCCC2)cc1	-4	36	22	6	18	·	·
O=C(NCc1cccnc1)/C(=C/c1ccc(-c2cccc(Cl)c2)o1)S(=O)(=O)c1ccccc1	2	15	-19	-5	23	·	·
COc1ccccc1N1CCN(C(=O)C2CCCN(S(=O)(=O)c3ccc4c(c3)CCCN4C(C)=O)C2)CC1 (centres undefined)	44*	34	21	10	21	-12	27
O=C(/C=C/c1cccc2ccccc12)c1ccncc1	40*	20	4	21	28	-12	19
COC(=O)C1=C(C)N(Cc2cccc(C(F)(F)F)c2)C(=NCc2ccc(OC)cc2)NC1c1ccccc1C(F)(F)F (centres undefined)	8	·	·	·	-8	·	·
CC(=O)N1CCN(CC(=O)NC(=O)Nc2ccc3c(c2)OCCO3)CC1	-5	-13	-25	3	10	·	·
COc1ccccc1C(=O)NC(=S)Nc1ccc(N2CCN(C(=O)c3ccco3)CC2)cc1	23	-2	6	-2	5	·	·
C#CCN(C[C@@H]1[C@@H](OC(=O)NC2CCCC2)[C@@H](OC(=O)NC2CCCC2)Cn2c(=O)ccc(=O)n21)S(=O)(=O)c1ccc(C)cc1	34	-30	-6	26	-30	·	·
O=C(CSc1nnc(-c2ccccc2)o1)Nc1ccccc1F	24	-39	-72	-77	24	·	·
Nc1[nH]c(C(=O)c2ccccc2)c(-c2cc(F)ccc2Br)c1C(=O)NCCc1c[nH]c2ccccc12	14	·	·	·	13	·	·
Nc1ccn(C2OC(CO)C(O)C2O)c(=O)n1 (centres undefined)	3	29	43	2	-7	·	·
O=C(NC1CCCC1)C(c1ccccc1)n1c(CSCCOc2ccccc2)nc2ccccc21 (centres undefined)	59*	·	·	20	77*	46*	50*
CC(NC(=O)COC(=O)c1ccccc1O)c1ccccc1 (centres undefined)	-12	1	0	8	-4	·	·
